Assay outcomes: PubChem, National Center for Advancing Translational Sciences (NCATS)
Only some compounds are listed: those with a hit (about 5.2% of all), similar ones and a draw of the others.
FBPA coupling cs = inhibits coupling enzyme system, counter-screen for aldolase hits | 290,000 tested, 0.67% active | coupling enzyme system counterscreen, AmpLite Red fluorescence | AID 2472 | activity change, negative = inhibition, % at 58.2 µM, hits read low; in the data active = activity change below about -30%
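Compounds tested against the coupling enzymes alone at 57.5 uM final; readout was AmpLite Red fluorescence (525/598 nm) after 20 min at RT.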
Tau fibril ThT = inhibitors of human tau fibril formation, thioflavin T binding | P10636 | recombinant tau K18 P301L, heparin-induced fibrillization, ThT fluorescence | Potency, µM (doses to about 57.4 µM), usual class: inhibitors | 270,000 tested, 2.1% active; active = well fitted curve in the direction sought with a large enough effect; inconclusive = small, poorly fitted or top-dose-only effect, or another doubt; inactive = no such curve, though single readings can be large; an effect the other way counts as inactive or inconclusive; note: nearly all actives have a fitted effect of over 55% in size
Target sequence (P10636 561-689 P618L limits assumed): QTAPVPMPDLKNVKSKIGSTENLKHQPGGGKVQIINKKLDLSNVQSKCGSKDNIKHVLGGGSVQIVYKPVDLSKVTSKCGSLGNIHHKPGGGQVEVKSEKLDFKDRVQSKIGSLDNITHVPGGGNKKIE
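ThT emission at 510 nm, taken 1 hr after adding 30 uM dye, quantifies aggregates formed when 20 uM heparin acts on human tau K18 P301L for 6 hr at 37 C.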
Sfp inh = Sfp phosphopantetheinyl transferase inhibition; Q9F4F7; Potency, µM, most hits filed as inhibitors; AID 1490; 310,000 tested, 3.5% active; Biochemical Sfp PPTase activity, qHTS; active = well fitted curve in the direction sought with a large enough effect; inconclusive = small, poorly fitted or top-dose-only effect, or another doubt; inactive = no such curve, though single readings can be large; an effect the other way counts as inactive or inconclusive;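 note: the enzyme is Sfp with the accession as filed and its product quenches rhodamine fluorescence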
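Fluorescence-quenching assay: 15 nM Sfp-PPTase preincubated 15 min at room temperature with compound, then 5 uM rhodamine-CoA and 12.5 uM BHQ-2-labelled YbbR peptide added. Fluorescence (ex 525/em 598 nm) read at start and after 30 min; difference gives rate.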
Tau fluor counter = counter-screen for tau fibril formation inhibitors; tau K18 P301L (four-repeat tau fragment) Alexa594 fluorescence, heparin fibrillization; Potency, µM (series often up to 57.7 µM); 280,000 tested, 0.93% active; active = well fitted curve in the direction sought with a large enough effect; inconclusive = small, poorly fitted or top-dose-only effect, or another doubt; inactive = no such curve, though single readings can be large; an effect the other way counts as inactive or inconclusive; note: nearly all actives have a fitted effect of over 55% in size
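Human K18 P301L tau (15 uM unlabeled plus 0.24 uM Alexa 594-labeled, final) in 100 mM sodium acetate pH 7 was mixed with compound and 20 uM heparin and incubated 6 hr at 37 C.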
Tau fibril FP = tau fibrillization inhibition (FP); K18 P301L tau heparin fibrillization, Alexa594 FP, 6 h; AID 1468; Potency, µM (top dose mostly 57.7 µM), hits mostly inhibitors; 280,000 tested, 0.39% active; active = well fitted curve in the direction sought with a large enough effect; inconclusive = small, poorly fitted or top-dose-only effect, or another doubt; inactive = no such curve, though single readings can be large; an effect the other way counts as inactive or inconclusive; note: nearly all actives have a fitted effect of over 55% in size
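Human tau K18 […] P301L fragment, 15 uM unlabeled plus 0.24 uM Alexa 594-labeled tau (final), with compound and 20 uM heparin in 100 mM sodium acetate pH 7; 6 hr at 37 C, then Alexa 594 FP read.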
CASP1 redox cat = caspase-1 inhibition with catalase present. caspase-1 Ac-WEHD-AFC fluorescence rate, catalase buffer. Potency, µM (titrated, usually from 57.5 µM), actives largely listed as inhibitors. 30 tested, under 10 active. shares compounds with FBPA coupling cs
Casp1 confirm = blocks human caspase-1 activity in concentration-response. shares compounds with FBPA coupling cs. purified caspase-1, fluorogenic substrate cleavage. Potency, µM (doses to about 57.5 µM), usual class: inhibitors. 60 tested, 20% active. AID 896
CASP7 inh CRC = blocks human caspase-7 activity in concentration-response; shares compounds with FBPA coupling cs; recombinant caspase-7, fluorogenic substrate cleavage; Potency, µM (series often up to 57.5 µM), actives largely listed as inhibitors; 60 tested, under 10 active; active = well fitted inhibition curve with a large enough effect in the main read-out, with a control signal flat, not every such curve was filed as active; inconclusive = small, poorly fitted or top-dose-only effect, or a change in a side signal; inactive = no such curve, though single readings can be large or run the other way
Target sequence (P55210 24-198 limits assumed): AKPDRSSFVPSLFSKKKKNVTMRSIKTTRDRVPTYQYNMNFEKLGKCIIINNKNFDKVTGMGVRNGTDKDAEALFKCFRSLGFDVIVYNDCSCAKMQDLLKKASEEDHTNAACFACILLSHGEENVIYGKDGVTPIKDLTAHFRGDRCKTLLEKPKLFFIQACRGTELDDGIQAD
Target sequence (P55210 207-303 limits assumed): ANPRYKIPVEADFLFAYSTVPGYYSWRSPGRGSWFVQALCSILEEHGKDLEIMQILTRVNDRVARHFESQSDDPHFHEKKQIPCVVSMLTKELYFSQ
Casp7 cysteine = inhibits caspase-7 in cysteine buffer, redox counter-screen; shares compounds with FBPA coupling cs; caspase-7 enzyme with cysteine, fluorogenic substrate, redox counterscreen; Potency, µM (top dose mostly 57.5 µM), usual class: inhibitors; 60 tested, under 10 active; AID 908
CASP7 redox cat = inhibits caspase-7 in catalase buffer, redox counter-screen; shares compounds with FBPA coupling cs; Caspase-7 Ac-DEVD-AFC fluorescence rate, catalase buffer; Potency, µM (titrated, usually from 57.5 µM), usual class: inhibitors; 30 tested, under 10 active; AID 909
Casp1 cysteine = inhibits caspase-1 in cysteine buffer, redox counter-screen | AID 929 | Potency, µM (top dose mostly 57.5 µM), most hits filed as inhibitors | 60 tested, under 10 active | recombinant caspase-1, fluorogenic substrate, cysteine buffer | shares compounds with FBPA coupling cs
Hits are given with their value; – = inactive; ? = inconclusive; · = no result shown; ! = repeats disagree. Unless noted, calls come from the whole dose curve; as a rule, active = well fitted inhibition curve with a large enough effect in the main read-out, with a control signal flat; inconclusive = small, poorly fitted or top-dose-only effect, or a change in a side signal; inactive = no such curve, though single readings can be large or run the other way.

SMILES	FBPA coupling cs	Tau fibril ThT	Sfp inh	Tau fluor counter	Tau fibril FP	CASP1 redox cat	Casp1 confirm	CASP7 inh CRC	Casp7 cysteine	CASP7 redox cat	Casp1 cysteine
N#CC1=C2SCN(Cc3ccccc3)CN2C(=O)CC1c1cccs1 (stereo not drawn)	-40	28µM	1.1µM	–	?	–	–	–	–	–	–
COc1cccc(Cn2cccc(NC(=O)NC3CCCCC3)c2=O)c1	–	–	–	–	–	–	–	–	–	–	–
CC1(C)C(=O)NC2=C1C(=O)C(=O)c1ccccc12	-76	18µM	50µM!	–	?	·	4µM	?	–	·	–
S=c1[nH]c(-c2ccccc2)cn1/N=C/c1ccc(Br)cc1	–	?	–	–	–	·	·	·	·	·	·
COc1cc2c(cc1OC)CN(C(=O)CSc1nc3[nH]ncc3c(=O)n1-c1ccccc1)CC2	–	–	–	–	–	–	–	?	?	–	–
COc1cc(=O)[nH]c(SCc2c(F)c(F)c(F)c(F)c2F)n1	–	–	–	–	–	·	–	–	–	·	–
CCOc1ccc(C(=O)NCCS(=O)(=O)N2CCN(c3cccc(Cl)c3)CC2)cc1	·	–	·	–	–	·	·	·	·	·	·
C=C1C(n2cnc3c(=O)[nH]c(N)nc32)C[C@H](O)[C@H]1CO (stereo partly drawn)	·	·	–	·	·	·	·	·	·	·	·
COc1ccc(S(=O)(=O)Nc2ccc(O)c3ccccc23)cc1	–	?	–	?	?	–	–	–	–	–	–
COC1CCN(C(=O)c2ccc3oc(Cc4ccc(Cl)cc4)nc3c2)CC1	–	·	–	·	·	·	·	·	·	·	·
CCOC(=O)c1ccccc1NC(=O)c1nn(C)c2c1COc1ccccc1-2	·	–	·	–	–	·	·	·	·	·	·
C=CCNC(=S)Nc1cccc(NC(=S)NCC=C)c1	–	–	–	–	–	·	·	·	·	·	·
CCOC(=O)c1sc(NCc2ccco2)c(-c2nc3ccccc3s2)c1N	–	?	?	?	–	·	·	·	·	·	·
O=C1NCCCC2c3cc(O)c4ccccc4c3OC12N1CCCCC1 (stereo not drawn)	-57	13µM	20µM	?	?	–	–	–	–	–	–
CCOC(=O)C1=C(O)/C(=C\c2cccc(OC)c2)N=C1C	–	?	–	–	–	·	·	·	·	·	·
Cc1cc(C)cc(C(=O)N(C)[C@H](Cc2ccc(-c3ccccc3)cc2)C(=O)N[C@@H](Cc2c[nH]c3ccccc23)C(=O)O)c1	–	?	–	–	–	·	?	16µM	16µM	·	?
COc1ccc(NC(=O)c2ccco2)cc1NC(=O)c1c(OC)cccc1OC	–	?	–	–	–	·	·	·	·	·	·
COc1ccc(Br)cc1CNC(=O)CN1C(=O)CSc2ccc(S(=O)(=O)N3CCOCC3)cc21	·	–	·	–	–	·	·	·	·	·	·
